Measurements reported in PubChem BioAssay AID602229 (The Scripps Research Institute Molecular Screening Center, 2012).
Hit rate of the full screen: of about 360,000 compounds, about 1,300 (0.36%) were called active.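 The calls were made as follows: active = inhibition above the mean of all tested compounds plus 3 SD (cut at about 70% in these data); inactive = the rest.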 The full list was thinned out, with actives kept by preference.

Target: Photoreceptor-specific nuclear receptor (Homo sapiens) (UniProt Q9Y5X4)
Sequence (Q9Y5X4 whole entry, looked up, the tested form may be a part): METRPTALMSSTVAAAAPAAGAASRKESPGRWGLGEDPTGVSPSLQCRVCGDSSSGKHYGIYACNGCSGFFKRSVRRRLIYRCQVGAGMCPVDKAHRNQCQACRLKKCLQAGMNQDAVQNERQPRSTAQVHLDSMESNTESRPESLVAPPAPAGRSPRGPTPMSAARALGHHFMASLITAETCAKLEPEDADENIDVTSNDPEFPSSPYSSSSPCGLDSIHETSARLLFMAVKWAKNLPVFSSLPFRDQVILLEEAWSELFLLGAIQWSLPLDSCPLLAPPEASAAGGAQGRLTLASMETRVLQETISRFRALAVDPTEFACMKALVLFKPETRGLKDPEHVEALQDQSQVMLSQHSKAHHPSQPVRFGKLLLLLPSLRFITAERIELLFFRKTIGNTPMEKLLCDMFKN
Assay: NR2E3 agonists in two-hybrid cells, primary screen, cell-based, luminescence, CHO-S, Gal4-NCOR/VP16-NR2E3 (AID 602229);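 also: 0% = DMSO with NR2E3 transfected cells and 100% = cells lacking NR2E3 construct; higher means lower luciferase signal from less NR2E3 corepressor binding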
Conditions: luciferase, at 3.98 µM, active compounds read high

Inhibition of corepressor binding, active:
Cc1ccc(F)cc1NC(=O)Cc1nn(C)c(=O)c2ccccc12 96.1%
O=C(c1ccc(N2CCCC2=O)cc1)N1CCN(c2ccc(C(F)(F)F)cc2[N+](=O)[O-])CC1 82.8%
O=C(/C=C/c1ccc([N+](=O)[O-])o1)NNC(=O)c1ccc(F)cc1 101%
OCCCNc1nccc(-c2cc(Nc3cccc(Cl)c3)ncn2)n1 101%
CC(C)OCCCNc1ncnc2c1[nH]c1ccc(F)cc12 75.6%
CC(C)(C)Nc1nc(-c2ccccn2)nc2ccccc12 98.8%
N#C[C@]1(S(=O)(=O)c2ccccc2)C[C@@H]2ON=C(c3cccc(Br)c3)[C@@H]2C1 77.6%
CCC(C)N1C(=O)S/C(=C/c2ccc(Sc3nc4ccccc4[nH]3)o2)C1=O (configuration not stated) 78.5%
OC(c1ccc(Cl)cc1)c1ncc(-c2ccc(Cl)cc2)[nH]1 (configuration not stated) 71.4%
Cn1nccc1C(=O)NC1CCCc2c1cnn2-c1ccc(F)cc1F (configuration not stated) 107%
COc1ccc(CC(=O)Nc2nc(-c3ccc(F)c(F)c3)cs2)cc1OC 103%

Inhibition of corepressor binding, inactive:
Nc1[nH]c(C(=O)c2ccccc2)c(-c2ccncc2)c1C(=O)NCc1cccc2ccccc12 3.22%
CCOc1ccc(S(=O)(=O)n2ccnc2)c2ccccc12 17.1%
CCNC(=O)c1c(O)c2cccc3c2n(c1=O)CC3 -12.8%
COC(=O)[C@]12CCCCC=C1N(Cc1ccco1)C(=O)[C@H](CC(=O)NCCCCc1ccccc1)C2 -23.9%
O=C(Nc1ccccn1)C1CCN(S(=O)(=O)c2ccc3c(c2)OCCO3)CC1 -51.8%
COc1cccc(CNC(C)C(=O)Nc2ccc(S(=O)(=O)N3CCCC3)cc2)c1 (configuration not stated) 3.95%
COc1ccc(C(=O)NC2CC(C)(C)Cc3c2cnn3-c2ccccc2C)o1 (configuration not stated) -34.2%
C/C(=N\NC(=S)NCc1ccccc1)C1CCCCC1 14.7%
CCN(CC)S(=O)(=O)c1ccc(N(C)Cc2cccc(OC)c2OC)nc1 2.59%
COc1cccc(CNc2nc(NCc3ccccc3OC)nc3ccsc23)c1 54.7%
CS(=O)(=O)N1CCN=C1SCc1ccc(F)cc1 -6.15%
COc1ccc(OC)c(Nc2nc3ccccc3n3cnnc23)c1 19.4%
CCOc1ccc(NC(=O)CN(C)C(=O)COc2cccc(CC)c2)cc1OCC 2.58%
COc1ccc(C(=O)OCC(=O)Nc2cc(C)on2)cc1F 20.3%
C/C(=C/C(=O)N1CCN(C)CC1)C(=O)O -1.95%
O=C(Nc1ccc(Br)cc1)c1cc(S(=O)(=O)Nc2ccccn2)ccc1Cl 0.47%
O=C(NNS(=O)(=O)Cc1ccccc1)c1ccc([N+](=O)[O-])cc1 0.72%
O=C(c1cc(COc2c(F)cccc2F)on1)N1CCSCC1 -9.64%
c1ccc(-c2nccc(-c3ccc(-n4cnc5ccccc54)cc3)n2)nc1 34.3%
O=C(c1ccco1)N1CCN(CC(=O)N(C2CCCCC2)C2CCS(=O)(=O)C2)CC1 (configuration not stated) -15.5%
CC(C)c1ccc(NC(=O)[C@@H](NC(=O)N2CC(=O)Nc3ccccc32)C(C)C)cc1 -32.4%
O=C(Nn1cnc2ccccc2c1=O)c1ccc([N+](=O)[O-])cc1Cl -16.8%
CN(CC(=O)NCCN1CCOCC1)S(=O)(=O)c1ccc(F)cc1 -42.2%
CC(=O)c1ccc(NC(=O)C2CCCN2S(=O)(=O)c2cccs2)cc1 (configuration not stated) -7.87%
Cc1c(NC(=S)NCc2ccc(F)cc2)cccc1[N+](=O)[O-] -17.5%
Cc1sc2ncnc(SCC(=O)NC3CCS(=O)(=O)C3)c2c1C (configuration not stated) 11.1%
COc1ccccc1OCCNC(=O)CCNC(=O)c1ccccc1Cl -15.5%
CCOC(=O)C(CO)NC(=O)C1(NC(C)=O)CCCC1 (configuration not stated) -34.7%
CCOC(=O)N1CCN(S(=O)(=O)c2cc(Br)cc3c2N(C(=O)C2CC2)CC3)CC1 -15.4%
COc1ccccc1CNC(=O)CNC(=O)c1cn(-c2ccccc2OC)c(=O)c2ccccc12 6.65%
COC(=O)c1scc(C)c1NC(=O)CSc1ccc(Cl)cc1 2.57%
CC(C)n1c(-c2ccncc2)n[nH]c1=S -6.98%
NC(=O)COC(=O)c1ccc2c(c1)C(=O)N(Cc1ccco1)C2=O -5.79%
COc1ccc(CC(=O)NC2CCSc3ccccc32)cc1OC (configuration not stated) -3.29%
COC(=O)c1cc(S(=O)(=O)NCC2CCN(Cc3ccc(Cl)cc3)CC2)cn1C 16.9%
CCOC(=O)N1CCN(C(=O)C2CCCN(c3ncnc4c3sc3cccc(F)c34)C2)CC1 (configuration not stated) -2.23%
